Experimental data reported in PubChem BioAssay (NCATS).
Results filed as inconclusive are left out. Active and inactive are the calls of the source. Calls follow the shape of the full dose curve; tested in HEK293 reporter line.

assay: qHTS for Inhibitors of the Functional Ribonucleoprotein Complex (vRNP) of Lymphocytic Choriomeningitis Arenaviruses (LCMV): Viability assay - alamar blue signal for LCMV Primary Screen (AID 1347085); conditions: alamar blue viability counter-screen, LCMV vRNP screen cells; series mostly up to 57.5 µM; activity change, negative = lower viability: at the top concentration; also: nearly all actives have a fitted effect of over 80% in size
% is scaled to controls: 0 for no effect and ±100 for the full control effect; potency is read from the fitted curve at half-maximal effect.

Row | SMILES | Potency | activity change, negative = lower viability
1 | CCN(CC)CCNC(=O)c1c(C)[nH]c(C=C2C(=O)Nc3ccc(F)cc32)c1C | 49.8 µM (active) | –
2 | CCC[C@H]1C[C@H](C(=O)N[C@@H]([C@@H]2O[C@@H](SC)[C@@H](O)[C@@H](O)[C@@H]2O)[C@H](C)Cl)N(C)C1 | – | -3.74% (inactive)
3 | CC1CCC(C(C)[C@H]2CCC3C4CC(=O)C5C[C@@H](O)CC[C@]5(C)C4CC[C@@]32C)=NC1 (stereo not given in full) | – | 2.63% (inactive)
4 | C=C(CC1CC(O)[C@]2(C)OC3CC4OC5C[C@]6(C)O[C@]7(C)CCC8OC9C[C@]%10(C)OC%11C(C)=CC(=O)OC%11CC%10OC9C[C@@H](C)C8OC7CC6O[C@]5(C)C/C=C\C4OC3CC2O1)C(=O)O (stereo not given in full) | – | -3.75% (inactive)
5 | COc1cc2c(cc1O)C(Cc1ccc(O)cc1)NCC2 (stereo not given) | – | -8.87% (inactive)
6 | CCCCCCCCCCCCCCCC(=O)NCCc1c[nH]c2ccccc12 | – | 10.9% (inactive)
7 | Cc1c(O[C@@H]2O[C@H](CO)[C@@H](O)[C@H](O)[C@H]2O)c(CO)c(O[C@@H]2O[C@H](CO)[C@@H](O)[C@H](O)[C@H]2O)c2c1O[C@@H](c1ccccc1)C[C@@H]2O | – | 29.9% (inactive)
8 | O[C@@H]1COC2[C@@H](O)CO[C@@H]21 (stereo not given in full) | – | -137% (inactive)
9 | CC(C)=CCC/C(C)=C/COC=O | – | 11% [at 115 µM] (inactive)
10 | CC1(C)C2CC[C@]3(C)C(CC=C4[C@@H]5C[C@@](C)(CO)[C@@H]6C[C@@]5(CC[C@]43C)C(=O)O6)[C@@]2(C)CC[C@@H]1O (stereo not given in full) | – | 17% (inactive)
11 | Cc1ccc(C(C)(C)O)cc1 | – | 12.6% [at 115 µM] (inactive)
12 | CC(C)=CCC/C(C)=C/CC/C(C)=C/CCC1(C)CCc2cc(O)ccc2O1 (stereo not given) | – | 8.45% (inactive)
13 | CC(=Cc1ccccc1)C=C1SC(=S)N(CC(=O)O)C1=O | – | -0.659% (inactive)
14 | CC1CCC(C(C)(C)S)C(=O)C1 (stereo not given) | – | 11.7% [at 115 µM] (inactive)
15 | CC[C@H]1OC(=O)[C@H](C)[C@@H](O[C@H]2C[C@@](C)(OC)[C@@H](O)[C@H](C)O2)[C@H](C)[C@@H](O[C@@H]2O[C@@H](C)C[C@H](N(C)C)[C@@H]2O)[C@](C)(O)C[C@@H](C)C(=O)[C@H](C)[C@@H](O)[C@]1(C)O | – | 17.1% (inactive)
16 | C=CC(=O)Nc1cccc(Nc2nc(NC3CCC(N(C)C)CC3)nc3c2ncn3C(C)C)c1 (stereo not given) | 0.544 µM (active) | –
17 | C/C(=C/CCC(C)(O)C1CC[C@@]2(C)[C@@H]3CC=C4[C@@H](CC[C@H](O[C@H]5O[C@@H](CO)[C@H](O)[C@@H](O)[C@@H]5O)C4(C)C)[C@]3(C)C(=O)C[C@]12C)CO[C@@H]1O[C@H](CO)[C@@H](O)[C@H](O)[C@H]1O (stereo not given in full) | – | 15% (inactive)
18 | CC(C)C(=O)OCCc1ccccc1 | – | -30.3% [at 115 µM] (inactive)
19 | COc1ccc2c(c1)OC[C@H]1c3cc4c(cc3O[C@@H]21)OCO4 | – | 0.507% (inactive)
20 | C[C@@H](O)CCC[C@H](O)/C=C/[C@@H]1[C@@H](C/C=C\CCCC(=O)O)[C@@H](O)C[C@H]1O | – | -64.4% [at 0.757 µM] (inactive)
21 | COc1ccccc1NC(C)=O | – | -12.2% (inactive)
22 | NCCC(=O)c1ccccc1N | – | 6.43% (inactive)
23 | C=C1C[C@H](O)[C@@H]2[C@H](OC(=O)[C@H]2C)[C@H]2[C@H](C)[C@@H](O)C[C@@H]12 | – | 7.86% (inactive)
24 | CC(C)N(CCCNC(=O)Nc1ccc(C(C)(C)C)cc1)C[C@H]1O[C@@H](n2cc(Br)c3c(N)ncnc32)[C@H](O)[C@H]1O | – | -2.65% (inactive)
25 | COC(=O)CC(C)CCC=C(C)C (stereo not given) | – | 6.04% [at 115 µM] (inactive)
26 | COc1ccc(C(=O)/C=C/c2ccc(O)cc2)c(O)c1CC=C(C)C | – | 9.76% (inactive)
27 | C=C1[C@H]2C[C@H]3[C@H]4N5C[C@]6(C)CCC[C@]47[C@H]([C@H]2O)[C@]3(C[C@]5(O)[C@H]67)[C@@H]1O | – | -2.26% (inactive)
28 | C=C(C)[C@H]1CC=C(CO)CC1 | – | -2.28% (inactive)
29 | C/C=C1\CN2[C@H]3C[C@@]45c6ccccc6N(C)[C@H]4[C@@H]2CC1C3[C@H]5O (stereo not given in full) | – | -6.79% (inactive)
30 | COc1ccc([C@@H]2[C@@H](O)[C@H](O)[C@@H](C)N2C)cc1OC | – | 10.3% (inactive)
